HCV inh – inhibitors of hepatitis C virus infection | 3.4% of 340,000 active | Huh7.5.1 HCVcc-Cre infection, luciferase reporter, 44 h | Potency, µM (series often up to 41.8 µM), usual class: inhibitors
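A cell-based infection assay in which seeded cells (1,000 per well) receive test compound after 4 h, are inoculated with HCVcc-Cre at approximately 0.5 moi, and are incubated 44 h before luminescence detection.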
Pf growth 96h – P. falciparum growth inhibition at 96 hours; AID 504834; Potency, µM (highest dose often 28.7 µM), usual class: inhibitors; 6.9% of 320,000 active; P. falciparum luciferase reporter growth, 96 h
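Delayed-death screen, second-generation endpoint: infected erythrocytes, 2% hematocrit, 0.05% parasitemia final; 96 hours at 37 C, 5% CO2; luciferase detection reagent; luminescence decrease equals reduced growth.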
Pf growth 48h – inhibits P. falciparum growth in the first generation, 48 h; 5.9% of 310,000 active; P. falciparum luciferase growth in erythrocytes, 48 h; Potency, µM (highest dose often 28.7 µM), hits mostly inhibitors; AID 504832
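Growth was read as firefly luciferase luminescence after a 48 h, 37 C, 5% CO2 exposure of compounds to reporter-bearing P. falciparum cultures (0.1% parasitemia, 2% hematocrit final) in Albumax-supplemented RPMI 1640.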
AMA1-RON2 inh – inhibitors of Plasmodium falciparum AMA1-RON2 interaction; AlphaScreen AMA1-biotinylated RON2 peptide binding; Potency, µM (highest dose often 58.2 µM), usual class: inhibitors; 0.2% of 360,000 active; AID 720542; note: nearly all actives have a fitted effect of over 45% in size
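AMA1 (3D7) with his tag at 25 nM final met compounds first, then biotinylated RON2 peptide at 25 nM; detection used donor plus acceptor beads, 10 µg/mL apiece, read by AlphaScreen after 30 min at room temperature.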
Numbers stand for hits; - = inactive; ? = inconclusive; . = not tested or not shown; [ ] = another dose, or the depositor's remark. An excerpt weighted towards active compounds, which were near 11% of everything screened. Calls come from the whole dose curve; as a rule, active = well fitted curve in the direction sought with a large enough effect; inconclusive = small, poorly fitted or top-dose-only effect, or another doubt; inactive = no such curve, though single readings can be large; an effect the other way counts as inactive or inconclusive.

SMILES	HCV inh	Pf growth 96h	Pf growth 48h	AMA1-RON2 inh
COc1ccc(-n2c(C)cc(C(=O)COC(=O)c3ccc(O)cc3O)c2C)cc1	10µM	12µM	7.4µM	-
O=C(CCC(=O)N1CCCCC1)Nc1ccc(Cl)c(Cl)c1	-	12µM	-	-
COc1cccc(C(=O)NCc2ccco2)c1	-	10µM	-	-
COc1ccc(O)c(C(=O)c2cnc3onc(C)c3c2)c1	-	9.3µM	?	-
N#Cc1ccc2c(c1)C[C@]1(c3ccsc3)Oc3c(c(=O)oc4ccc(F)cc34)C2O1	.	-[5.75 µM]	1.51µM	.
Nc1nc(NCCOCCO)nc(Nc2cccc(F)c2)c1[N+](=O)[O-]	?	?	?	-
COc1cccc(N2CCN(c3ccc4nnc(CCC(=O)Nc5ncccc5C)n4n3)CC2)c1	-	-	?	-
CCOc1ccc(Nc2cc(C)nc(-n3nc(C)cc3C)n2)cc1	?	?	1.9µM	-
CCc1ccc(NC(=O)c2noc3c2CCC3)cc1	-	?	.	-
COc1ccc(C2C3=C(CC(C)(C)CC3=O)N(C)C3=C2C(=O)CC(C)(C)C3)cc1	-	?	-	-
CCCCC(CC)C(=O)Nc1ccccc1C(=O)NC(C)C (stereo not given)	-	?	-	-
O=C1c2ccccc2C(=O)c2c(O)c(O)cc(O)c21	-	.	.	-
CN(C)S(=O)(=O)c1cccc(C(=O)Nc2ccc(C(=O)Nc3cccc(S(N)(=O)=O)c3)cc2)c1	-	.	.	-
Clc1cncc(Cl)c1NNc1c2ccccc2nc2ccccc12	?	-	2.9µM	-
O=S(=O)(Nc1ccc(Cc2ccncc2)cc1)c1ccc(Cl)c(Cl)c1	7.9µM	?	?	-
CC(Nc1cc(N2CCN(C(=O)C(C)(C)C)CC2)ccc1[N+](=O)[O-])c1ccccc1 (stereo not given)	?	2.1µM	8.3µM	?
O=C(Cn1cnc2c(oc3ccccc32)c1=O)NCc1ccccc1	-	-	-	-
O=C(O)c1ccccc1NC(=O)c1ccccc1Nc1ccccc1	-	-	-	-
COc1ccc(OC)c(S(=O)(=O)NCc2cc(-c3ccccc3)no2)c1	-	?	-	-
COc1ccc(N=C2NC(=O)/C(=C/C=C/c3ccccc3)S2)cc1	?	6.6µM	7.4µM	-
CCOC(=O)N1CCC(N2Cc3cccc(C(=O)NCc4ccc5c(c4)OCO5)c3C2=O)CC1	?	?	7.4µM	-
COc1ccc(NC(=O)Nc2c[nH]c(=O)[nH]c2=O)cc1	-	2.6µM	.	-
CCOC(=O)C(C)Sc1nc2c([nH]c3ccccc32)c(=O)n1C (stereo not given)	10µM	-	?	-
Cc1cccc(N2CCN(C(=O)C3CCN(c4ncnc5c4nc4n5CCCCC4)CC3)CC2C)c1 (stereo not given)	5.62µM	11.7µM	-	-
CCCN1CCC(NC(=S)Nc2ccc(C(=O)OCC)cc2)CC1	?	-	12µM	-
SMILES	HCV inh	Pf growth 96h	Pf growth 48h	AMA1-RON2 inh
COc1ccc(CNCCC2(Cc3ccccc3)CC(C)N(C)CC2C)cc1OC (stereo not given)	7.94µM	-	?	-
Brc1ccc2c(c1)OCCOCCOCCOCCOCCOCCO2	-	-	-	-
O=C1Nc2c(c(=O)[nH]c(=O)n2-c2ccc(F)cc2)C1(NS(=O)(=O)c1ccccc1)C(F)(F)F (stereo not given)	-	-	-	-
O=C(Nc1ccn(CCCNCc2ccc3c(c2)OCO3)c(=O)n1)OCc1ccccc1	10µM	.	.	-
NC(=O)N/N=C/c1ccccc1OCc1cccc2ccccc12	-	13µM	-	-
O=C(c1cccc(S(=O)(=O)NCc2ccccc2)c1)N1CCN(Cc2ccccc2)CC1	-	.	-	-
COc1ccc(NC(=O)CN(C)C(=O)c2cn(-c3ccccc3)nc2-c2cccnc2)cc1	-	?	8.3µM	-
Cc1ccc(O)c(C(=O)c2cnc3c(c2)c(C)nn3C)c1	-	8.3µM	?	-
Cc1ccc(Cc2c(-c3cccc(Cl)c3)nc3c(C)cc(Br)cn23)cc1	.	.	.	-
CC12CCC(C(=O)N3CCc4ccccc43)(CC1=O)C2(C)C (stereo not given)	-	.	-	-
COc1cc2c(cc1OC)C(c1ccccc1)CN(C)CC2 (stereo not given)	.	15.1µM	?	.
CCOc1cc(Br)cc(/C=N/NC(=O)c2cccnc2)c1O	?	-	?	-
